T1: RBFOX1 RRM RbFoxmut (Fox-RRM*) (Homo sapiens, UniProt Q9NWB1 109-208, R118D;E147R;N151S;E152T)
T1 sequence: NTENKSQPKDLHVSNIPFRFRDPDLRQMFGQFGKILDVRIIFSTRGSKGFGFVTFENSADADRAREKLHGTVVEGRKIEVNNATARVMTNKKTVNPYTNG

B1: UCCCGUA (DNA:RNA)
RNA: GGGAGACCGGAAUUCAGAUUGUCCUCCCGUAUUAAAUCCCGUCGUAGCCACCA
DNA 1: CAATCTGAATTCCGGTCTCCC
DNA 2: TGGTGGCTACGACGGGATT
B2: CUGAAUC (DNA:RNA)
RNA: B1 RNA with U25C, C26U, C27G, C28A, G29A, A31C
DNA 1: CAATCTGAATTCCGGTCTCCC
DNA 2: TGGTGGCTACGACGGGATT
B3: UGAUUGU (DNA:RNA)
RNA: B1 RNA with C26G, C27A, C28U, G29U, U30G, A31U
DNA 1: CAATCTGAATTCCGGTCTCCC
DNA 2: TGGTGGCTACGACGGGATT
B4: CCCUGAA (DNA:RNA)
RNA: B1 RNA with U25C, C28U, U30A
DNA 1: CAATCTGAATTCCGGTCTCCC
DNA 2: TGGTGGCTACGACGGGATT
B5: UGAAUGU (DNA:RNA)
RNA: B1 RNA with C26G, C27A, C28A, G29U, U30G, A31U
DNA 1: CAATCTGAATTCCGGTCTCCC
DNA 2: TGGTGGCTACGACGGGATT
B6: CUGAAUG (DNA:RNA)
RNA: B1 RNA with U25C, C26U, C27G, C28A, G29A, A31G
DNA 1: CAATCTGAATTCCGGTCTCCC
DNA 2: TGGTGGCTACGACGGGATT
B7: UGAAAUG (DNA:RNA)
RNA: B1 RNA with C26G, C27A, C28A, G29A, A31G
DNA 1: CAATCTGAATTCCGGTCTCCC
DNA 2: TGGTGGCTACGACGGGATT
B8: CGGUUCC (DNA:RNA)
RNA: GGGAGACCGGAAUUCAGAUUGUCCCGGUUCCUUAAAUCCCGUCGUAGCCACCA
DNA 1: CAATCTGAATTCCGGTCTCCC
DNA 2: TGGTGGCTACGACGGGATT
B9: UUUCGAG (DNA:RNA)
RNA: B1 RNA with C26U, C27U, U30A, A31G
DNA 1: CAATCTGAATTCCGGTCTCCC
DNA 2: TGGTGGCTACGACGGGATT
B10: AUUAUUA (DNA:RNA)
RNA: B1 RNA with U25A, C26U, C27U, C28A, G29U
DNA 1: CAATCTGAATTCCGGTCTCCC
DNA 2: TGGTGGCTACGACGGGATT
B11: UUUUUAA (DNA:RNA)
RNA: B8 RNA with C25U, G26U, G27U, C30A, C31A
DNA 1: CAATCTGAATTCCGGTCTCCC
DNA 2: TGGTGGCTACGACGGGATT
B12: ACUUAAG (DNA:RNA)
RNA: B8 RNA with C25A, G26C, G27U, U29A, C30A, C31G
DNA 1: CAATCTGAATTCCGGTCTCCC
DNA 2: TGGTGGCTACGACGGGATT
B13: CCAGAGG (DNA:RNA)
RNA: B8 RNA with G26C, G27A, U28G, U29A, C30G, C31G
DNA 1: CAATCTGAATTCCGGTCTCCC
DNA 2: TGGTGGCTACGACGGGATT
B14: UCGAGAA (DNA:RNA)
RNA: B1 RNA with C27G, C28A, U30A
DNA 1: CAATCTGAATTCCGGTCTCCC
DNA 2: TGGTGGCTACGACGGGATT
B15: UUUCGCU (DNA:RNA)
RNA: B1 RNA with C26U, C27U, U30C, A31U
DNA 1: CAATCTGAATTCCGGTCTCCC
DNA 2: TGGTGGCTACGACGGGATT
B16: UUGAACG (DNA:RNA)
RNA: B8 RNA with C25U, G26U, U28A, U29A, C31G
DNA 1: CAATCTGAATTCCGGTCTCCC
DNA 2: TGGTGGCTACGACGGGATT
B17: UGGAACG (DNA:RNA)
RNA: B8 RNA with C25U, U28A, U29A, C31G
DNA 1: CAATCTGAATTCCGGTCTCCC
DNA 2: TGGTGGCTACGACGGGATT
B18: CGGAACG (DNA:RNA)
RNA: B8 RNA with U28A, U29A, C31G
DNA 1: CAATCTGAATTCCGGTCTCCC
DNA 2: TGGTGGCTACGACGGGATT
B19: GAACGUU (DNA:RNA)
RNA: B1 RNA with U25G, C26A, C27A, A31U
DNA 1: CAATCTGAATTCCGGTCTCCC
DNA 2: TGGTGGCTACGACGGGATT
B20: UGGACCG (DNA:RNA)
RNA: B8 RNA with C25U, U28A, U29C, C31G
DNA 1: CAATCTGAATTCCGGTCTCCC
DNA 2: TGGTGGCTACGACGGGATT
B21: UUAAACG (DNA:RNA)
RNA: B8 RNA with C25U, G26U, G27A, U28A, U29A, C31G
DNA 1: CAATCTGAATTCCGGTCTCCC
DNA 2: TGGTGGCTACGACGGGATT
B22: GGAACGU (DNA:RNA)
RNA: B8 RNA with C25G, G27A, U28A, U29C, C30G, C31U
DNA 1: CAATCTGAATTCCGGTCTCCC
DNA 2: TGGTGGCTACGACGGGATT
B23: CGAACGU (DNA:RNA)
RNA: B8 RNA with G27A, U28A, U29C, C30G, C31U
DNA 1: CAATCTGAATTCCGGTCTCCC
DNA 2: TGGTGGCTACGACGGGATT
B24: UUGAACC (DNA:RNA)
RNA: B8 RNA with C25U, G26U, U28A, U29A
DNA 1: CAATCTGAATTCCGGTCTCCC
DNA 2: TGGTGGCTACGACGGGATT
B25: CCGAACG (DNA:RNA)
RNA: B8 RNA with G26C, U28A, U29A, C31G
DNA 1: CAATCTGAATTCCGGTCTCCC
DNA 2: TGGTGGCTACGACGGGATT
B26: UGGACGU (DNA:RNA)
RNA: B8 RNA with C25U, U28A, U29C, C30G, C31U
DNA 1: CAATCTGAATTCCGGTCTCCC
DNA 2: TGGTGGCTACGACGGGATT
B27: GUUAACG (DNA:RNA)
RNA: B8 RNA with C25G, G26U, G27U, U28A, U29A, C31G
DNA 1: CAATCTGAATTCCGGTCTCCC
DNA 2: TGGTGGCTACGACGGGATT

Residue numbers refer to the chain shown, from its start. Over roughly 16,000 sequences, “ka relative to ugcaugu” has its median near 0.096; the highest 2% begin near 0.35. Only a selection was taken, and the highest values are over-represented in it overall.

The target in this experiment is T1, RBFOX1 RRM RbFoxmut (Fox-RRM*). Put plainly: EMSA; HiTS-Eq, 1 nM pool, 10 min; buffer printed only for the single-RNA assays: 10 mM Tris pH 7.5, 150 mM NaCl, 3.4 mM EDTA, 0.001% NP-40, 30 C. The settings on record: tags: His6 N-terminal (pET28a); label: 5' 32P. A digest of the protocol:
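These values rest on relative association constants, computed from read-count changes of each RNA species versus the control reaction and normalised to the cognate motif. Reads came from free RNA recovered by 8% native PAGE after purified RbFox RRM (wild type or mutant) at increasing concentrations was equilibrated for 10 min in 50 µL with 1 nM of a 5′-radiolabelled pool with 7 randomized nucleotides and DNA-annealed flanks.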
On the technique in general: In EMSA bound probe runs differently from free probe, usually more slowly.
On to B1, for which the binding signal was 0.12 KA relative to UGCAUGU.
The result for B2 reads 0.315 KA relative to UGCAUGU; that for B3, 0.308 KA relative to UGCAUGU; that for B4, 0.0778 KA relative to UGCAUGU.
The result for B5 reads 0.75 KA relative to UGCAUGU.
For the molecule B6, the binding signal was 0.915 KA relative to UGCAUGU.
To B7 belongs 0.158 KA relative to UGCAUGU.
To B8 belongs 0.104 KA relative to UGCAUGU.
To B9 belongs 0.107 KA relative to UGCAUGU; to B10, 0.154 KA relative to UGCAUGU; to B11, 0.1 KA relative to UGCAUGU.
Turning to B12, the binding signal was 0.174 KA relative to UGCAUGU.
For the molecule B13, the binding signal was 0.0884 KA relative to UGCAUGU.
The result for B14 reads 0.116 KA relative to UGCAUGU; that for B15, 0.0799 KA relative to UGCAUGU; that for B16, 0.39 KA relative to UGCAUGU.
Turning to B17, the binding signal was 0.84 KA relative to UGCAUGU.
To B18 belongs 0.53 KA relative to UGCAUGU.
To B19 belongs 0.199 KA relative to UGCAUGU; to B20, 0.238 KA relative to UGCAUGU; to B21, 0.0812 KA relative to UGCAUGU.
The result for B22 reads 0.415 KA relative to UGCAUGU.
Turning to B23, the binding signal was 0.175 KA relative to UGCAUGU.
The result for B24 reads 0.129 KA relative to UGCAUGU; that for B25, 0.211 KA relative to UGCAUGU.
The result for B26 reads 0.147 KA relative to UGCAUGU; that for B27, 0.111 KA relative to UGCAUGU.

The record behind these values is PMC9911399, “Two distinct binding modes provide the RNA-binding protein RbFox with extraordinary sequence specificity”.
